High-throughput results (PubChem BioAssay)
Compounds with a hit are over-represented: about 19% of the library has one in this group of screens.
DT40 TDP1 CPT – DT40-hTDP1 cell growth loss with CPT. chicken DT40 Tdp1-/-;hTDP1 cells + 20 nM CPT, ATP luminescence, 48 h. Potency, µM (series often up to 46.2 µM), for the others: at the highest dose activity change, negative = growth inhibition, usual class: inhibitors. 12% of 420,000 active; note: potency is the fitted concentration of half-maximal effect; nearly all actives have a fitted effect of over 55% in size
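Cell growth measured by CellTiter-Glo luminescence after a minimum 48 h, 37 C compound exposure with 20 nM CPT in Tdp1-knockout DT40 cells stably expressing hTDP1, seeded 400/well; qHTS titration format.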
TDP1 cell noCPT – qHTS for Inhibitors of human tyrosyl-DNA phosphodiesterase 1 (TDP1): qHTS in cells in absence of CPT; 15% of 420,000 active; AID 686978, 2013; Potency, µM (doses to about 46.2 µM), inactives show top-dose activity change, negative = growth inhibition, most hits filed as inhibitors; DT40 Tdp1-/- hTDP1 cells, no CPT, ATP luminescence, 48 h; note: potency is the fitted concentration of half-maximal effect; nearly all actives have a fitted effect of over 55% in size
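Luminescent ATP content (CellTiter-Glo) served as the growth readout. Knockout chicken DT40 cells expressing human TDP1 were exposed to compounds without camptothecin for a minimum 48 hr at 37 °C.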
HT1080 IDH1KD tx – kills HT-1080 cells with IDH1 knockdown; HT-1080 IDH1 knockdown viability, ATP luminescence, 48 h; Potency, µM (titrated, usually from 46.1 µM), inactives show top-dose activity, negative = toxicity, hits mostly cytotoxic; 2% of 360,000 active;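 note: potency is the fitted concentration of half-maximal effect; 0% = DMSO wells and -100% = cell-free medium wells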
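Luminescent ATP read-out (CellTiter-Glo, 10 min at room temperature) after 48 h compound exposure at 37 °C gave viability of IDH1-knockdown HT-1080 cells. Activity was normalised to DMSO and cell-free wells, then fitted as concentration-response curves.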
IL-1B inflam inh – inhibitors of inflammasome signaling (IL-1 beta secretion); activity change, % at 57.5 µM; 4.7% of 360,000 active; AID 743279; THP-1 LPS/ATP IL-1B secretion, AlphaLISA, 16 h; hits give low values; in the data active = activity change below about -50%; inconclusive = mostly about -30% to -49%
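THP-1 cells pretreated 1 hr with compounds (up to 57.5 uM final), then stimulated with LPS (250 ng/mL final) plus ATP (1.25 mM final); secreted IL-1B measured by AlphaLISA after 16 hr, decreased signal indicating inhibition.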
HT1080-NT tox – kills 2HG-producing HT-1080-NT fibrosarcoma cells; HT-1080-NT fibrosarcoma viability, CellTiter-Glo ATP luminescence, 48 h; Potency, µM (top dose mostly 46.1 µM), for inactives: top-dose activity, negative = less viability, actives largely listed as cytotoxic; 1.6% of 360,000 active; AID 686970;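 note: NT is the 2HG producing partner of a matched IDH1 knockdown line; potency is the fitted concentration of half-maximal effect; 0% = DMSO-treated cells and -100% = media-only wells without cells; nearly all actives have a fitted effect of over 55% in size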
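A 48-hour cytotoxicity screen used HT-1080-NT cells plated 2 hours before compound delivery. ATP-based CellTiter-Glo luminescence measured viability, normalized to DMSO and no-cell controls.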
* hit, by the source's call; ? = inconclusive; . = not tested or not shown; [ ] = remark or other dose. Unless noted, calls come from the whole dose curve; as a rule, active = well fitted curve in the direction sought with a large enough effect; inconclusive = small, poorly fitted or top-dose-only effect, or another doubt; inactive = no such curve, though single readings can be large; an effect the other way counts as inactive or inconclusive. Unless noted, % is set by controls: 0 for no effect and ±100 for the full control effect.

SMILES | DT40 TDP1 CPT | TDP1 cell noCPT | HT1080 IDH1KD tx | IL-1B inflam inh | HT1080-NT tox
CC1(C)CC(=O)C(/C=N/n2c(C(F)(F)F)nc3ccccc3c2=O)=C(O)C1 | 16.4µM* | ? | ? | 26.0 | 7.9%
CCn1c2ccccc2c2cc(NC(=O)CSc3nnc(-c4ccccc4)o3)ccc21 | 9.2µM* | 20.6µM* | 20.6µM* | ? | ?
O=S(=O)(c1ccc(Br)cc1)N1CCN(c2cc(-c3ccccc3)nc3ncnn23)CC1 | 13µM* | 25.9µM* | -2.9% | ? | 13.4%
CCCOc1ccc(F)cc1-c1cc(C(=O)NC2CCCCC2)[nH]n1 | -7.1% | ? | -0.7% | -4.8 | -20.2%
Cc1ccc(Cl)cc1NC(=O)C1CCC(CNS(=O)(=O)c2cccc3nsnc23)CC1 (stereo unspecified) | -4.0% | ? | . | . | .
COc1ccc(-c2cc(C(=O)NCC3CCCO3)c3cc(C)ccc3n2)cc1 (stereo unspecified) | -4.9% | 16.4µM* | -3.4% | -6.9 | -7.3%
CN(C)c1ccc(C(C(=O)NCC2CCCO2)N(C(=O)c2snc(C(N)=O)c2N)c2ccc3c(c2)OCO3)cc1 (stereo unspecified) | 0.1% | ? | 0.1% | -66.1* | 4.3%
CCOC(=O)c1cccc(NC(=O)N2CC(CC)Oc3ccccc32)c1 (stereo unspecified) | ? | 16.4µM* | . | . | .
CCOc1ccccc1NC(=O)CC1C(=O)NCCN1C(=O)c1ccc(F)cc1 (stereo unspecified) | -6.3% | 5.2% | . | . | .
COc1cc(NC(=O)c2ccccc2F)c(OC)cc1NC(=O)CN1CCOCC1 | -18.6% | ? | -10.0% | -5.2 | -12.6%
NC(=O)c1ccc2c(c1)S(=O)(=O)c1ccccc1C2=O | -26.1% | 16.4µM* | 17.0% | 16.5 | 13.3%
O=C(COc1ccc(Cl)cc1)N(Cc1ccc(F)cc1)C1CCS(=O)(=O)C1 (stereo unspecified) | -26.4% | -21.3% | -15.6% | -11.2 | 0.8%
CCN(CC)c1ccc(NC(=O)CCS(=O)(=O)c2ccc(Br)cc2)c(C)c1 | ? | -24.0% | -1.6% | 13.5 | 12.4%
CCCCC(=O)N(C)c1c(CC)nc2c(OCC(=O)N3CCOCC3)cccn12 | -6.5% | 1.1% | 15.7% | 31.5 | -4.0%
Cc1cccc2c1-c1sc(C(=O)Nc3cccnc3)cc1CO2 | ? | -16.7% | ? | 166.9 | ?
CCOc1cc(C(=O)Nc2ccc(F)cc2)cc(Br)c1OC | -21.3% | ? | -4.3% | -24.7 | -16.5%
C=CCc1c(C)nc(C)nc1N/N=C/c1ccc([N+](=O)[O-])cc1 | ? | 16.4µM* | 9.0% | 36.8 | ?
CCOc1ccc(NC(=O)NC(C)CC)cc1 (stereo unspecified) | ? | 18.4µM* | -4.9% | -17.9 | -9.4%
COCCCNC(=O)c1cnc2sc(N3CCCCCC3)nn2c1=O | -8.8% | -9.9% | . | . | .
COC(=O)c1ccc(CSc2ccc3nnc(-c4ccc(OC)c(OC)c4)n3n2)o1 | ? | 10.3µM* | 2.7% | 0.0 | 5.8%
Cc1ccc(OCC(O)CNC2CCCC2)c(C)c1 (stereo unspecified) | -26.6% | ? | -15.6% | -7.6 | -16.8%
COC(=O)CCN(C(=O)c1cccc(OC(C)=O)c1)c1ccccn1 | -3.4% | -6.7% | 1.3% | -5.2 | 2.1%
CCOC(=O)CCCCCC(=O)Nc1ccc2c(c1)C(=O)N([C@H](C)CO)C[C@@H](C)[C@@H](CN(C)C(=O)CCC(F)(F)F)OCCCC[C@H](C)O2 | ? | -1.5% | 11.6% | -4.6 | 13.6%
Cc1nnc(SCc2ccc(F)cc2)n1NC/C=C/c1ccccc1 | ? | ? | ? | -11.6 | -25.0%
Oc1ccccc1-c1ccn[nH]1 | -19.8% | -16.9% | 7.8% | -3.2 | 15.7%
CCN(CCn1cccn1)C(=O)CCc1nnc(CCCc2ccccc2)o1 | 23.8% | -22.2% | 19.9% | 7.7 | 8.4%
CCOC(=O)c1cccc(Nc2cc(C)nc(C)n2)c1 | ? | 16.4µM* | . | . | .
CCOc1ccc(-n2c(Cc3ccccc3)nnc2SCc2nc(-c3ccccc3OC)no2)cc1 | ? | 16.4µM* | . | . | .
